Reference: PubChem BioAssay AID652257 (The Scripps Research Institute Molecular Screening Center, 2013)
Hit rate of the full screen: of about 370,000 compounds, about 4,800 (1.3%) were called active.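 The calls were made as follows: active = inhibition above about 21% made by adding two undisclosed values (limit read from the data); inactive = the rest.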 What follows is part of a selection rich in actives, with near analogues and random picks from the rest.

molecular target: Protein arginine N-methyltransferase 1 (Homo sapiens) (UniProt Q99873); test: human PRMT1 activity-probe blockers – biochemical, fluorescence polarization, primary screen (AID 652257); settings: recombinant PRMT1, activity-based probe fluorescence polarization; at 2.79 µM; stronger effect = higher value
Sequence (Q99873 whole entry, looked up): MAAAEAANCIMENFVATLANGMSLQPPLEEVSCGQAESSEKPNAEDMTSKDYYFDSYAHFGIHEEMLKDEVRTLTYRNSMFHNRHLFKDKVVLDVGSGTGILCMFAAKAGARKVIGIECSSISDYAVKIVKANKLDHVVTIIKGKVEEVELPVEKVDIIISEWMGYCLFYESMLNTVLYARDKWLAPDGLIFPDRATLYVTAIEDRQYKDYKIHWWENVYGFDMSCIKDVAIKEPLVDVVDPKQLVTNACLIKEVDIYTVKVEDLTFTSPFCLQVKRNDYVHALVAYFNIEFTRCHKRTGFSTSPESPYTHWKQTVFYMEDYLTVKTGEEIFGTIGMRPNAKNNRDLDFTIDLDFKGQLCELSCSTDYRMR

inhibition, active:
O=C1CC(N2CCN(c3ccc(F)cc3)CC2)C(=O)N1c1ccccc1 (stereo not given) 21.5%, Cc1nn(C)cc1N1C(=O)c2cccc3c(N)ccc(c23)C1=O 165%, CN(C)c1ccc(C(CC(=O)O)C(=O)O)cc1 (stereo not given) 39.2%, Cc1cc(=O)[nH]c(=S)[nH]1 107%, Cc1sc(NC(=O)C2C3CCC(O3)C2C(=O)O)c(C(=O)OC(C)C)c1-c1ccc(Cl)cc1 (stereo not given) 22.5%, COc1ccc(NC(=O)CSc2nc(SC)ns2)c(OC)c1 36.5%, O=C(Nc1ccccc1Cl)/C(Cl)=C(\Cl)S(=O)c1ccccc1 (stereo not given) 80.3%, Cc1ccc2nc(N3C(=O)C(O)=C(C(=O)c4ccco4)C3c3cccc(O)c3)sc2c1 (stereo not given) 24%, COC(=O)c1ccc(NCc2cc(O)ccc2O)cc1 28.5%, OCCn1c(-c2ccccc2)csc1=Nc1ccccc1 63.9%, COc1ccc(-c2cc3c(c4c2ccn4C)C2CCC3C2)cn1 (stereo not given) 32.2%, Clc1cccc(-c2nc3nc4ccccc4nc3n2Cc2ccco2)c1 34.2%, NC(=O)C1(N2CCCCC2)CCN(C2CC(=O)N(Cc3ccc(N4CCCC4=O)cc3)C2=O)CC1 (stereo not given) 41.5%, COc1ccccc1/C=C/C=N/n1c(-c2ccc(Cl)cc2Cl)n[nH]c1=S 21.3%, Cc1ccc(-c2nn(-c3ccccc3)cc2CN(Cc2ccccc2)C(=O)CCC(=O)O)o1 30.5%, COC(=O)/C=C\C(=O)Nc1cccc([N+](=O)[O-])c1 91.7%, S=c1ccc2ccccc2[nH]1 41.1%

inhibition, inactive:
CCOC(=O)CSc1nnc(CNc2ccc(F)cc2)o1 -0.98%, C=CCN1[C@H](CC(C)C)COc2cccc(N3CCCC3)c2S1(=O)=O 11.6%, CCC(=O)OCCCN1C(=O)CCC12CCC(c1ccccc1)CC2 (stereo not given) 0.61%, Cc1ccc(Cn2cc(CN3[C@@H](C)COc4cc(Br)ccc4S3(=O)=O)nn2)cc1 0.27%, N#Cc1ccc(OC[C@@H](O)CN2CCC(C(O)(c3ccccc3)c3ccccc3)CC2)c(F)c1 -0.03%, CCC(C)[C@@H](C(=O)OC)N(CCc1cn(Cc2ccccc2)nn1)S(=O)(=O)c1ccccc1Br (stereo not given in full) 1.11%, C=CCN1[C@@H](Cc2ccccc2)COc2cccc(N3CCSCC3)c2S1(=O)=O 2.18%, COc1cccc(Cn2cc(COC(=O)Nc3ccc(F)cc3)nn2)c1 0.72%, CC1CCN(C(=S)NC(=O)c2ccccc2Br)CC1 -1.71%, O=C1Nc2ccccc2OC1CC(=O)N1CCCCCCC1 (stereo not given) 1.11%, O=C(CSc1nnc(-c2cccs2)n1Cc1ccco1)c1ccc2c(c1)OCO2 1.9%, COc1cc(NC(=S)NNC(=O)CC(C)C)c(OC)cc1Cl 5.88%, CC(C)N(Cc1nnc(-c2ccccc2Br)o1)C(=O)c1cc(Cl)nc2ccccc12 -5.25%, C=CCN1C(=O)[C@@H](CC(=O)N2CCN(C(=O)OCC)CC2)[C@]2(C(=O)OCC)CCCCC/C=C/12 2.76%, O=C(Nc1ccnn1C1CCN(C/C=C/c2ccc(F)cc2)CC1)C1CCCC1 -2.06%, COc1ccccc1C(C)NC(=O)Cc1ccsc1 (stereo not given) -0.88%, COc1ccc(CCN2C(=O)C3CC=C(C)CC3C2=O)cc1OC (stereo not given) 0.69%, O=c1c2ccccc2c(-c2ccc(Br)cc2)nn1Cc1ccccc1 3.02%, Cc1nc(SCC(=O)NC2CCCC2)[nH]c(=O)c1C 1.36%, COc1ccc(-n2c(SCC(=O)Nc3ccc(C)c(Cl)c3)nc3ccccc3c2=O)cc1 0.06%, CCOC(=O)C(NC(=O)CC(C)C)(Nc1sc2c(c1C(N)=O)CCCC2)C(F)(F)F (stereo not given) 0.14%, CC(=O)c1cc(-c2ccc3ccccc3c2)c(=O)n2c1CCC2 0.08%, Cc1ccc(NC(=O)c2cc(C)nn2-c2ccccc2)c(C)c1 -2.87%, CCOCCCNC(=S)N1CCC(NC(=O)C2CCCCC2)CC1 4.18%, O=C(NCCCn1ccnc1)/C(=C\c1ccccc1F)NC(=O)c1ccccc1 -3.1%, COc1cc(C2C(C#N)=C(C)NC3=C2C(=O)CC(C)(C)C3)ccc1O (stereo not given) -0.43%, CCCC(O)(c1ccccc1)C(c1ccccc1)c1ccccn1 (stereo not given) 3.01%, COc1ccccc1-c1nnc(NC(=O)c2ccc3ncsc3c2)o1 9.47%, CC(C)CSc1nnc(-c2cccnc2)n1Cc1ccccc1 1.95%, CNc1cncc(-c2ccc(NS(C)(=O)=O)cc2)n1 4.53%, COc1ccc(Cl)cc1C(=O)NNC(=S)NC(=O)/C=C/c1ccco1 -3.9%, Cc1ccc(-c2nnc(SCC(=O)Nc3ccc(Oc4ccccc4)cc3)n2Cc2ccco2)cc1 4.18%, COc1ccc(-n2c(COc3ccccc3)nnc2SCC(=O)Nc2ccc3c(c2)OCO3)cc1 0.3%, Cc1ccc(NC(=O)CSc2nn3c(=O)c(C)nnc3s2)cc1Cl 1.57%, O=C(Cn1nc([N+](=O)[O-])nc1Br)NC1CCCCC1 -3.64%, Cc1ccc(CN2CCCCC(NC(=O)C3CCCCC3)C2=O)cc1 (stereo not given) -3.29%, COC(=O)[C@]12C[C@H](CC(=O)NCc3ccccc3)C(=O)N(CCc3ccc(OC)c(OC)c3)C1=C[C@H](C(C)(C)C)O[C@@H]2C -1.11%, O=C(CSc1nc2c(c(=O)[nH]1)CCCC2)N1CCCCC1 -3.61%, Cc1ccc2nc(SCc3nnc(-c4ccccc4[N+](=O)[O-])o3)c(C#N)cc2c1 -0.9%, Cc1ccc(S(=O)(=O)C2(S(=O)(=O)c3ccc(C)cc3)CCCC2)cc1 1.95%, O=C(Nc1ccc(N2CCOCC2)c(Cl)c1)c1ccc(S(=O)(=O)N2CCOCC2)cc1 1.99%, COCCCNC(=O)CC1C[C@H](C(=O)N2CCCCC2)[C@@]2(CCc3ccccc3)c3[nH]c4ccccc4c3CCN2C1=O (stereo not given in full) -2.68%, CCOC(=O)c1c(N)c(C#N)nn1-c1ccccc1C(=O)OC 6.05%, O=C(NCc1ccco1)/C(=C/c1ccco1)NC(=O)c1ccccc1 7.1%, Cc1ccc(CSCC(N)C(=O)O)cc1 (stereo not given) 0.39%, Cc1ccc(Cc2c(-c3ccc(C)cc3)nc3c4ccccc4ccn23)cc1 -3.94%, COc1nc(NCc2ccc(Cl)cc2)nc(OC)n1 -0.93%, CCCC(=O)NC(Nc1ccccc1OC)C(Cl)(Cl)Cl (stereo not given) 1.36%, CC(=O)NC(CC(=O)O)c1ccc(F)cc1 (stereo not given) 0.13%, CC(=O)O[C@@]1(C(C)=O)CCC2[C@H]3C=C(C)C4=CC(=O)CC[C@@]4(C)C3CC[C@]21C (stereo not given in full) -2.39%, O=C(c1cc(-c2ccc(Cl)s2)nc2ccccc12)N1CCOCC1 -5.47%, COc1ccc(-n2c(SCC(=O)Nc3ccc4cn[nH]c4c3)nnc2-c2cccnc2)cc1 -1.98%, CN(C(=O)c1cccc(NC(=O)Cc2cccc([N+](=O)[O-])c2)c1)C1CCCCC1 -0.61%, COc1ccnc(C(=O)N2CCC(Oc3cccnc3)CC2)c1 2.35%, COc1ccc(S(=O)(=O)N2CCCCC2)cc1NC(=O)COc1ccccc1 2%, O=c1[nH]c2c(c(=O)n1-c1ccccc1)CCO2 3.18%, COc1ccccc1NC(=O)CCN1CCN(c2ccc(Cl)cc2)CC1 1.94%, c1ccc2c(c1)CSc1sccc1C2=C1CCNCC1 -3.7%, O=C(N[C@H](C(=O)N1CCC[C@H]1C(=O)NCCc1ccccc1Cl)c1ccccc1)c1ccccc1 4.7%, O=C(O)c1cc(S(=O)(=O)N2CCCCCC2)c(Cl)cc1Cl -2.22%, CN(C)S(=O)(=O)c1ccc(N/C=C(\[N+](=O)[O-])S(=O)(=O)c2ccccc2)cc1 1.43%, Cc1c(C#N)c(NC(=O)c2ccccc2)n(Cc2ccccc2)c1C -3.16%, Cc1ccccc1CN1CCCCC(NC(=O)Nc2ccccc2F)C1=O (stereo not given) -0.07%, O=C(CN1CCN(c2cccc(Cl)c2)CC1)Nc1ccc(S(=O)(=O)N2CCOCC2)cc1 1.21%, CC(C)NC(=O)C(c1ccc(F)cc1)N(C(=O)CCC(=O)Nc1ccccn1)c1ccccc1F (stereo not given) -0.59%, COc1cccc(NC(=O)CN(C)C(=O)c2cc(Cl)nc3ccccc23)c1 -4.52%, C=CCN(C)CC#Cc1ccccc1 -2.36%, Cc1n[nH]c(=O)c2c(NC(=O)COC(=O)c3ncc(Cl)c(Cl)c3Cl)oc(C)c12 7.67%, O=C(O)C1CCN(C(=O)c2cc(F)cc3c2OCOC3)CC1 -0.21%, O=C(CSc1nnc(COc2ccccc2)n1-c1ccc(Cl)cc1)Nc1ccc2c(c1)OCO2 0.01%, Cc1cccc(NC(=O)COC(=O)CCc2ccccc2)c1C -1.61%, C=CC1=CCN(S(=O)(=O)C(C)(C)C)[C@@H]1CCO -1.03%, C=C(C)C1CC23C(=O)C4(C(=O)c5ccccc5)C[C@@]5(C)CCC(CC2C1(C)C)(C4=O)C35OC (stereo not given in full) 3.86%
